Measured values published in PubChem BioAssay AID1851 (National Center for Advancing Translational Sciences (NCATS), 2009).
Values joined by “and” are separate entries in the source; they are usually repeats but may differ in a detail not shown here. Equal values may be shown once. The campaign covered roughly 16,000 compounds. About 2,600 (16%) were called active. About 20% were inconclusive and are not listed. The call rests on the fitted dose curve; in most records, active means well fitted curve in the direction sought with a large enough effect; inconclusive means small, poorly fitted or top-dose-only effect, or effect the other way; inactive means no such curve, though single readings can be large or run the other way. The full list was thinned out, with actives kept by preference. A structure can be active in one record and inactive in another.

Target: Cytochrome P450 2D6 (Homo sapiens) (UniProt P10635)
Experiment: Cytochrome panel assay with activity outcomes
Settings: recombinant CYP, pro-luciferin dealkylation, luminescence, p450-cyp2d6; series mostly up to 57.1 µM
Experimental: The P450 gene superfamily is involved in the metabolism and clearance of xenobiotics. This assay used various human CYP P450 isozymes to measure the dealkylation of various pro-luciferin substrates to luciferin. The luciferin is then measured by luminescence after the addition of a luciferase detection reagent. Pro-luciferin substrate concentration in the assay was equal to its KM for its CYP P450 isozyme. Inhibitors and some substrates limit the production of luciferin, and decrease measured luminescence.
NCGC Assay Protocol Summary:
1, Reagent, 2 uL, Isozyme and Pro-Luciferin
2, Library compounds, 23 nl, 40 uM to 0.24 nM dilution series
3, Controls, 23 nl, Isozyme specific inhibitor
4, Reagent, 2 uL, NADPH regeneration solution
5, Incubation time, 60 min, Isozyme specific temperature
6, Reagent, 4ul, Detection reagent
7, Incubation time, 20 min, Isozyme specific temperature
8, Detection, 1 sec, ViewLux luminescent read
The luciferase-based P450-GloTM Screening Systems were obtained from Promega (Madison, WI) for CYP 1A2 (V9770), CYP 2C9 (V9790), CYP2 C19 (V9880), CYP 2D6 (V9890), and CYP 3A4 Luciferin-PPXE (V9910) and were adapted for 1,536-well microplates and an automated protocol. The control compounds furafylline for 1A2 (F124), sulfaphenazole for CYP 2C9 (S0758), ketoconazole for CYP 2C19 (K1003), quinidine for 2D6 (Q3625), and ketoconazole for 3A4 (K1003) were purchased from Sigma Aldrich (St. Louis, MO). Recombinant P450 enzymes were obtained from baculovirus constructs expressed in insect cells (BD/Gentest).
Medium-binding white solid Kalypsys plates used. Mixtures kept on ice. 1A2: 10 nM 1A2, 100 uM Luc-ME, 100 mM KPO4; 2C9: 10 nM 2C9, 100 uM Luc-H, 25 mM KPO4; 2C19: 5 nM 2C19, 10 uM Luc-H EGE, 50 mM KPO4; 2D6: 5 nM 2D6, 30 uM Luc-ME EGE, 100 mM KPO4; 3A4: 10 nM, 25 uM Luc-PPXE. All amounts are reflected in their final concentration, working concentration is 2x.
NADPH regeneration solution: 1.3 mM NADP+, 3.3 mM glucose-6-phosphate, 3.3 mM MgCl2, 0.4 U/mL glucose-6-phosphate dehydrogenase for all isozymes, 200 mM KPO4 for 3A4. Mixture prepared at RT but kept on ice during automated run.
RT incubation in auxilliary plate hotel for 1A2, 2D6, and 3A4; 37C for 2C9 and 2C19.
Keywords: P450, CYP1A2, CYP2C19, CYP2C9, CYP2D6, CYP3A4, Luciferase, MLSMR, MLSCN, NIH Roadmap, qHTS, NCGC
On the % scale 0 is the no-effect control and ±100 the full control effect.

Sequence of Cytochrome P450 2D6 (Homo sapiens) (P10635 whole entry, looked up): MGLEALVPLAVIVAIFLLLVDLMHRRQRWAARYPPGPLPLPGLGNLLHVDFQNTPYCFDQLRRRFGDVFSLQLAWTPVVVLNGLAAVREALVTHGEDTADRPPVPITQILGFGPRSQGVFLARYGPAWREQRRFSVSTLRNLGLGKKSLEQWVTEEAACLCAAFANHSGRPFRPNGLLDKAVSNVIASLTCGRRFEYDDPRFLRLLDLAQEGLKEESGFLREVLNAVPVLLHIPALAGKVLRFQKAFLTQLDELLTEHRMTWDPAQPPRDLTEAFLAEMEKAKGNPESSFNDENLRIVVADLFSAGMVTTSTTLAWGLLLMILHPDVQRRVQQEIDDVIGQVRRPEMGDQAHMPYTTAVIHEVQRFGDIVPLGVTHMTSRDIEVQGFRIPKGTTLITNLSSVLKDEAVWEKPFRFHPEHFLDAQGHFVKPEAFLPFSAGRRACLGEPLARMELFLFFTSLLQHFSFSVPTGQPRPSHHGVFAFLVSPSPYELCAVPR

**Q.** For `CC(=O)NBr`, which AC50 is on record?
**A.** inactive

**Q.** Which AC50 does the source give for `CC1(C)CCC2=C(O1)c1ccccc1C(=O)C2=O` here?
**A.** 15800 nM (active)

**Q.** For `CCCn1c(C)c(C(=O)c2cccc3ccccc23)c2ccccc21`, which AC50 is on record?
**A.** inactive

**Q.** Which AC50 does the source give for `O=C(CNS(=O)(=O)c1cccs1)N1CCC2(CC1)OCCO2` here?
**A.** inactive

**Q.** Which activity, negative = inhibition does the source give for `COC(=O)[C@@H]1[C@@H](O)[C@@]2(O)c3c(OC)cc(OC)cc3O[C@@]2(c2ccc(OC)cc2)[C@H]1c1ccccc1` here?
**A.** 18.2% [at 11.4 µM] (inactive)

**Q.** For `C[C@@]12CC[C@H]3[C@@H](CC[C@@H]4C[C@H](O)CC[C@]43C)[C@H]1CC[C@H]2O`, which AC50 is on record?
**A.** inactive

**Q.** `COc1cc2c3cc1Oc1cc(ccc1O)C[C@@H]1c4c(cc(OC)c(O)c4Oc4cccc(c4)C[C@H]3N(C)CC2)CC[N+]1(C)C` was tested. Which AC50 did it give?
**A.** inactive

**Q.** Which AC50 does the source give for `O=C1C[C@@H](c2ccc(O)cc2)Oc2cc(O)cc(O)c21` here?
**A.** inactive

**Q.** With `CN1CCN(c2ccc3ccccc3n2)CC1` as the compound, how does the AC50 read?
**A.** inactive

**Q.** `O=C(O)Cc1ccc([N+](=O)[O-])cc1[N+](=O)[O-]` was tested. Which activity, negative = inhibition did it give?
**A.** 5.45% [at 11.4 µM] (inactive)

**Q.** `CCN1C[C@]2(COC)CC[C@H](O)[C@@]34[C@@H]5C[C@H]6[C@@H](OC)[C@H]5[C@](O)(C[C@@H]6OC)[C@@](O)([C@@H](OC)[C@H]23)[C@@H]14` was tested. Which AC50 did it give?
**A.** inactive

**Q.** With `c1ccc(N2CC3(CCNCC3)C2)cc1` as the compound, how does the AC50 read?
**A.** inactive

**Q.** `COC(=O)Nc1nc2ccc(C(=O)c3cccs3)cc2[nH]1` was tested. Which AC50 did it give?
**A.** inactive

**Q.** Which AC50 does the source give for `NC(=O)CN1C[C@@H](O)CC1=O` here?
**A.** inactive

**Q.** Which AC50 does the source give for `CN=C(NC#N)NCCSCc1nc[nH]c1C` here?
**A.** inactive

**Q.** How did the AC50 turn out when `Cc1o[nH]c(=O)c1C[C@H](N)C(=O)O` was run?
**A.** inactive and 15.8 µM (active)

**Q.** How did the AC50 turn out when `NCC[C@H](O)C(=O)N[C@H]1C[C@@H](N)[C@@H](O[C@H]2O[C@@H](CN)[C@@H](O)[C@@H](O)[C@@H]2N)[C@@H](O[C@H]2O[C@@H](CO)[C@@H](O)[C@@H]2O)[C@@H]1O` was run?
**A.** inactive

**Q.** For `CCC[C@@](C)(COC(N)=O)COC(=O)NC(C)C`, which AC50 is on record?
**A.** inactive

**Q.** How did the activity, negative = inhibition turn out when `CN(C)CCCNc1c2c(nc3ccc(Cl)cc13)CCCC2` was run?
**A.** 9.14% [at 11.4 µM] (inactive)

**Q.** How did the activity, negative = inhibition turn out when `COc1ccc2cc1Oc1ccc(cc1)C[C@H]1c3cc(c(OC)cc3CCN1C)Oc1c(OC)c(OC)cc3c1[C@@H](C2)N(C)CC3` was run?
**A.** -16.9% [at 11.4 µM] (inactive)

**Q.** With `C[C@@H]1O[C@H](O[C@@H]2CC[C@@]3(C=O)[C@H]4CC[C@@]5(C)[C@@H](C6=CC(=O)OC6)CC[C@@]5(O)[C@@H]4CC[C@]3(O)C2)C[C@H](O)[C@@H]1O` as the compound, how does the AC50 read?
**A.** inactive

**Q.** `C[N+]1(C)[C@@H]2CC[C@H]1CC(OC(=O)[C@@H](CO)c1ccccc1)C2` (some centres not stated) was tested. Which AC50 did it give?
**A.** inactive

**Q.** For `CCCN(CCC)C1Cc2cc(OC)c(OC)cc2C1`, which AC50 is on record?
**A.** 25.1 µM (active) and inactive

**Q.** `CN1[C@@H](CC(=O)c2ccccc2)CCC[C@@H]1C[C@@H](O)c1ccccc1` was tested. Which AC50 did it give?
**A.** 79.4 nM (active)

**Q.** How did the AC50 turn out when `CC(C)C[C@H](NP(=O)(O)O[C@@H]1O[C@@H](C)[C@@H](O)[C@@H](O)[C@H]1O)C(=O)N[C@@H](Cc1c[nH]c2ccccc12)C(=O)O` was run?
**A.** inactive

**Q.** `C[C@@H]1[C@H]2C=C[C@@H]1[C@@H](c1c3ccc(=O)c(O)c-3oc3c(O)c(O)ccc13)[C@@H]2C(=O)O` was tested. Which activity, negative = inhibition did it give?
**A.** 2.68% [at 11.4 µM] (inactive)

**Q.** With `CN(C)c1ccc(NC(=O)CN2C(=O)CN=C(c3ccccc3)c3ccccc32)cc1` as the compound, how does the AC50 read?
**A.** inactive

**Q.** For `C=CCN1C(=O)NC(=O)/C(=C/c2cccn2C)C1=O`, which AC50 is on record?
**A.** inactive

**Q.** How did the AC50 turn out when `CN(C)[C@H]1C(=O)C(C(N)=O)=C(O)[C@]2(O)C(=O)C3=C(O)c4c(O)cccc4[C@@](C)(O)[C@H]3C[C@@H]12` was run?
**A.** inactive

**Q.** For `O=C(O)Cc1cccnc1C(=O)O`, which AC50 is on record?
**A.** inactive

**Q.** With `N[C@H](Cc1o[nH]c(=O)c1Cl)C(=O)O` as the compound, how does the AC50 read?
**A.** 158 nM (active)

**Q.** `CCS(=O)(=O)Nc1cccc(C(=C2CCCCC2)c2cnc[nH]2)c1` was tested. Which AC50 did it give?
**A.** 7940 nM (active)

**Q.** Which AC50 does the source give for `CCN(CC)c1ncnc2c1ncn2[C@@H]1O[C@@H](COP(=O)(O)OP(=O)(O)C(Br)(Br)P(=O)(O)O)[C@H](O)[C@H]1O` here?
**A.** 631 nM (active)

**Q.** `N[C@H](CP(=O)(O)O)C(=O)O` was tested. Which AC50 did it give?
**A.** inactive

**Q.** For `C[C@H]1[C@H](NC(=O)/C(=N/OC(C)(C)C(=O)O)c2csc(N)n2)C(=O)N1S(=O)(=O)O` (stereo in doubt), which AC50 is on record?
**A.** inactive

**Q.** How did the AC50 turn out when `C[C@@H]1O[C@H](O[C@@H]2C[C@@H](O)[C@]3(CO)[C@H]4[C@H](O)C[C@]5(C)[C@@H](C6=CC(=O)OC6)CC[C@@]5(O)[C@@H]4CC[C@]3(O)C2)[C@@H](O)[C@H](O)[C@H]1O` was run?
**A.** 50.1 nM (active)

**Q.** For `CNC[C@H](O)c1ccc(O)c(OC)c1`, which AC50 is on record?
**A.** inactive

**Q.** `C=C(C)[C@H]1CC[C@]2(C(=O)O)CC[C@]3(C)[C@@H](CC[C@H]4[C@@]5(C)CC[C@@H](O)C(C)(C)[C@@H]5CC[C@@]43C)[C@H]12` was tested. Which AC50 did it give?
**A.** inactive

**Q.** With `CCCN(C/C=C\I)[C@@H]1CCc2ccc(O)cc2C1` as the compound, how does the AC50 read?
**A.** 15.8 nM (active)

**Q.** Which AC50 does the source give for `CCCCN(CCCC)CCC(O)c1cc2c(Cl)cc(Cl)cc2c2cc(C(F)(F)F)ccc12` (configuration not stated) here?
**A.** 3980 nM (active)

**Q.** `COc1cc2c3cc1Oc1c(O)c(OC)cc4c1[C@@H](Cc1ccc(cc1)Oc1cc(ccc1O)C[C@H]3N(C)CC2)N(C)CC4` was tested. Which activity, negative = inhibition did it give?
**A.** 0.972% [at 11.4 µM] (inactive)

**Q.** How did the activity, negative = inhibition turn out when `COc1cc(CNC(=O)CCCC/C=C\C(C)C)ccc1O` was run?
**A.** -14.5% [at 25.6 µM] (inactive)

**Q.** `C[N+]1(C)CCO[C@@](O)(c2ccc(-c3ccc([C@]4(O)C[N+](C)(C)CCO4)cc3)cc2)C1` was tested. Which AC50 did it give?
**A.** inactive

**Q.** How did the AC50 turn out when `C[N+](C)(C)CCCCCCCCCC[N+](C)(C)C` was run?
**A.** inactive

**Q.** Which AC50 does the source give for `O=C(Nc1ccc(Cl)cc1C(=O)c1ccccc1Cl)c1ccco1` here?
**A.** inactive

**Q.** For `COC1=CC(=O)O[C@@H](/C=C\c2ccccc2)C1`, which AC50 is on record?
**A.** inactive

**Q.** `O=C(Nc1ccccc1)N1CCC2(CC1)CCN(C(=O)Oc1ccccc1)CC2` was tested. Which AC50 did it give?
**A.** inactive

**Q.** `CN1[C@@H](C[C@@H](O)c2ccccc2)CCC[C@@H]1C[C@H](O)c1ccccc1` was tested. Which AC50 did it give?
**A.** 631 nM (active)

**Q.** For `c1ccc2c(c1)-c1ccccc1C2N1CC2CCC(CC2)C1`, which AC50 is on record?
**A.** 3980 nM (active)

**Q.** Which AC50 does the source give for `CCCN(CCC)[C@@H]1CCc2ccc(O)cc2C1` here?
**A.** 794 nM (active) and inactive

**Q.** For `C/C(=N\OC(=O)NC(C)C)c1sc(-c2ccc(Cl)cc2)nc1C`, which AC50 is on record?
**A.** inactive

**Q.** With `CCNC[C@H](O)c1cccc(O)c1` as the compound, how does the activity, negative = inhibition read?
**A.** -3.56% [at 25.6 µM] (inactive)

**Q.** `S=C=Nc1cccc(C2(N3CCCCC3)CCCCC2)c1` was tested. Which AC50 did it give?
**A.** 10000 nM (active)

**Q.** How did the AC50 turn out when `COc1cc(CN2CCN(C(=O)COc3ccccc3)CC2)cc(OC)c1OC` was run?
**A.** inactive

**Q.** Which AC50 does the source give for `NC(N)=NCCC[C@H](N)C(=O)O` here?
**A.** inactive

**Q.** For `CCCN1CCC[C@@H]2Cc3[nH]ncc3C[C@H]21`, which AC50 is on record?
**A.** inactive

**Q.** For `CN1Cc2c(ccc3c2OCO3)[C@@H]2[C@@H](O)Cc3cc4c(cc3[C@@H]21)OCO4`, which AC50 is on record?
**A.** 200 nM (active)
